Experimental data reported in PubChem BioAssay (NCI).
This is part of a sample that, as a whole, favours compounds with a hit. Of some 79,000 tested, about 15% had one in any assay. Rule as the data show it: active = growth inhibition above about 70%; inactive = the rest.

Assays:
[1] = NCI Yeast Anticancer Drug Screen. Data for the rad50 strain (AID 155);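 also: 0% = growth of vehicle-only cultures of the same strain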; details: S. cerevisiae rad50 strain growth inhibition; at 50.0 µM; hits give high values
Procedure, shortened: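 Genetically altered yeast (DNA repair pathway); compound treatment; growth inhibition vs vehicle ctrl.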

[2] = NCI Yeast Anticancer Drug Screen. Data for the mec2-1 strain (AID 157); details: S. cerevisiae mec2-1 strain, at 50.0 µM, hits give high values
Procedure, shortened: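 Readout is yeast growth inhibition, normalised to vehicle-treated controls, in the mec2-1 strain exposed to compound.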

[3] = NCI Yeast Anticancer Drug Screen. Data for the sgs1 mgt1 strain (AID 161);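 also: 0% = growth of cultures given vehicle only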; details: S. cerevisiae sgs1 mgt1 strain, at 50.0 µM, hits give high values
Procedure, shortened: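 Yeast cells carrying a defined DNA-repair defect were exposed to test compounds. Growth inhibition was measured relative to vehicle-treated controls.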

[4] = NCI Yeast Anticancer Drug Screen. Data for the cln2 rad14 strain (AID 165);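 also: 0% = growth equal to vehicle treated cultures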; details: S. cerevisiae cln2 rad14 strain, at 50.0 µM, hits give high values
Procedure, shortened: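 Relative to vehicle controls, growth inhibition of compound-treated cln2 rad14 yeast was recorded.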

[5] = NCI Yeast Anticancer Drug Screen. Data for the bub3 strain (AID 167); details: S. cerevisiae bub3 mutant strain, at 50.0 µM, hits give high values
Procedure, shortened: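 Yeast carrying a defined mutation is treated with each compound, and growth is compared with that of vehicle-exposed cells to give inhibition.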

[6] = NCI Yeast Anticancer Drug Screen. Data for the mlh1 rad18 strain (AID 175); details: S. cerevisiae mlh1 rad18 strain growth inhibition; at 50.0 µM; hits give high values
Procedure, shortened: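 Test agents were incubated with a yeast strain of defined genotype (DNA damage repair defect). Inhibition of growth was derived by comparison with vehicle-exposed cultures.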

Measured: growth inhibition

C[N+](C)(C)C(Cc1ccccc1)Cc1ccccc1
inactive: [1] -27% | [2] 9.95% | [3] -29.9% | [4] -47.1% | [5] -0.7% | [6] 5.65%

COC(=O)C1CC(=O)c2cc(OC)ccc2C1 (centres undefined)
inactive: [1] -1.85% | [2] 2.8% | [3] -7.7% | [4] 6.05% | [5] -7.75% | [6] -27.1%

CNc1ccccc1C(=O)N/N=C/c1ccc(O)c(OC)c1
inactive: [1] 3% | [2] 5.65% | [3] 0.85% | [4] 2.55% | [5] 37.4% | [6] -19.6%

COc1ccc(C(=N)c2ccccc2C)cc1
inactive: [1] 8% | [2] -8.65% | [3] 6.05% | [4] 1.65% | [5] 8.5% | [6] -8.4%

CC1C2CC(C/C2=N/O)C1(C)C (centres undefined)
inactive: [1] 19.7% | [2] 19.1% | [3] 36.5% | [4] 29.1% | [5] 11.3% | [6] 21.6%

O=C(NC(CSC(=O)c1ccccc1)C(=O)O)c1ccccc1 (centres undefined)
inactive: [1] 3.2% | [2] -8.5% | [3] -2.6% | [4] -22.1% | [5] 6.8% | [6] 7.45%

CC(=O)N1Cc2cncnc2C1
inactive: [1] -0.8% | [2] 5.95% | [3] -2.5% | [4] -17.1% | [5] -0.95% | [6] 23.7%

COc1cc(C2c3cc4c(cc3OC(C)(OC)C2C(C)=O)OCO4)cc(OC)c1O (centres undefined)
inactive: [1] 4.05% | [2] -6.25% | [3] -24.6% | [4] -2.9% | [5] -1.2% | [6] -0.35%

COc1ccc(-c2nc(N)nc(-c3cc(C)ccc3O)c2Cl)cc1
inactive: [1] 12.7% | [2] -0.45% | [3] 5.3% | [4] 17.4% | [5] 6.5% | [6] 12.6%

CCOC(=O)c1cc(C)nc(Cl)c1C#N
inactive: [1] 6.3% | [2] 12.8% | [3] 7.9% | [4] 13.7% | [5] 21.1% | [6] 12.4%

CCOC(=O)C(C(=O)OCC)=C(N)C(Cl)(Cl)Cl
inactive: [1] 0.2% | [2] -1.6% | [3] -9.9% | [4] 14.8% | [5] 11.7% | [6] -1.9%

CCOC(=O)C(C)(Cc1ccco1)C(=O)OCC
inactive: [1] -16.1% | [2] -10.3% | [3] -5.2% | [4] -33.5% | [5] 14.4% | [6] -12.3%

CC(C)N(C(=O)C1C2CCC(CC2)C1C(=O)N(C(C)C)C(C)C)C(C)C (centres undefined)
inactive: [1] 2.4% | [2] 17.5% | [3] 11.3% | [4] -0.9% | [5] 27.6% | [6] 20.7%

CC(=O)N(C)N=Nc1ccc(Cl)cc1
inactive: [1] 10.4% | [2] 11.7% | [3] 2.05% | [4] -17.6% | [5] 3.8% | [6] 15.9%

CCCCCCCCCCCO/N=C\c1c2c(O)c3c(O)c(C)c4c(c3c1O)C(=O)C(C)(O/C=C\C(OC)C(C)C(OC(C)=O)C(C)C(O)C(C)C(O)C(C)/C=C\C=C(\C)C(=O)N2)O4 (centres undefined)
inactive: [1] -4.75% | [2] -4.75% | [3] -13.7% | [4] -9.75% | [5] -5.1% | [6] 26.2%

O=[N+]([O-])c1ccc(Nc2ccc(Cl)cc2)c2nonc12
inactive: [1] -24.7% | [2] -7.9% | [3] 25.7% | [4] 18.4% | [5] 8.85% | [6] 23.4%

CCOC(=O)c1[nH]n(-c2ccccc2)c(=O)c1C=NC(=S)c1cccnc1
inactive: [1] -12.3% | [2] 2.1% | [3] -29.2% | [4] 20.2% | [5] -24.9% | [6] -16.5%

CCCC(=O)OCC(C)(C)COC(=O)CCC
inactive: [1] -5.65% | [2] -13.2% | [3] 10.9% | [4] 3.5% | [5] 16% | [6] 6.6%

O=S(=O)([O-])c1ccc2c[n+]3ccccc3cc2c1
inactive: [1] -16.1% | [2] 5% | [3] -0.95% | [4] -44.6% | [5] 6.1% | [6] -10.3%
